The full data set covers some 8,800 targets. This sample favours those with a hit. About 0.5% of all pairs of compound and target were hits. Values without a mark were called inactive.
Key:
Assay in all cases: log2 fold change, soluble protein after heating vs DMSO (PISA); higher = thermal stabilisation; K562 lysate, 10 uM; active = over 0.2 and 3.5 SD of the protein, either way, in both replicates (recomputed)
vemurafenib = compound: CCCS(=O)(=O)Nc1ccc(F)c(C(=O)c2c[nH]c3ncc(-c4ccc(Cl)cc4)cc23)c1F [vemurafenib]
Procedure, shortened: (§1)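 Values give the log-two fold change in thermal stability against solvent controls, from duplicates. Crude K562 extract at 1 mg/mL protein, made by dounce homogenisation in PBS pH 7.4 with 1 mM MgCl2, was treated with 10 μM compound for 30 min. After 3 min heating across 48°C-58°C, aliquots were pooled, adjusted to 0.5% NP-40 at 4°C and centrifuged at 21,000xg for 90 min. The supernatant was measured by TMTpro 16plex LC-MS/MS with channel sums equalised.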

[1] = compound: CCCS(=O)(=O)Nc1ccc(F)c(C(=O)c2c[nH]c3ncc(Cl)cc23)c1F
Procedure, shortened: as §1

barasertib = compound: CCN(CCCOc1ccc2c(Nc3cc(CC(=O)Nc4cccc(F)c4)[nH]n3)ncnc2c1)CCOP(=O)(O)O [barasertib]
Procedure, shortened: as §1

[2] = compound: CC[C@@H]1C(=O)N(C)c2cnc(Nc3ccc(C(=O)NC4CCN(C)CC4)cc3OC)nc2N1C1CCCC1
Procedure, shortened: as §1

volasertib = compound: CC[C@@H]1C(=O)N(C)c2cnc(Nc3ccc(C(=O)N[C@H]4CC[C@H](N5CCN(CC6CC6)CC5)CC4)cc3OC)nc2N1C(C)C [volasertib]
Procedure, shortened: as §1

[3] = compound: CCn1c(C(=O)N(C2CC2)C2CC2)cc2c3c(ncn3C)c(Nc3cc(C)n(C)n3)nc21
Procedure, shortened: as §1

[4] = compound: CCn1cc(-c2ccnc3[nH]c(-c4cccc(CN(C)C)c4)cc23)c(-c2ccc(NC(=O)N(C)C)cc2)n1
Procedure, shortened: as §1

[5] = compound: CN1CCC(CNc2ccc3ncc(-c4cccc(OC(F)(F)F)c4)n3n2)CC1
Procedure, shortened: as §1

sotrastaurin = compound: CN1CCN(c2nc(C3=C(c4c[nH]c5ccccc45)C(=O)NC3=O)c3ccccc3n2)CC1 [sotrastaurin]
Procedure, shortened: as §1

saracatinib = compound: CN1CCN(CCOc2cc(OC3CCOCC3)c3c(Nc4c(Cl)ccc5c4OCO5)ncnc3c2)CC1 [saracatinib]
Procedure, shortened: as §1

ACLY isoform 2 (UniProt P53396)
log2 fold change (vemurafenib): 0.035
log2 fold change [1]: 0
log2 fold change (barasertib): -0.088
log2 fold change [2]: 0.045
log2 fold change (volasertib): -0.033
log2 fold change [3]: -0.187
log2 fold change [4]: -0.485 (active)
log2 fold change [5]: 0.43
log2 fold change (sotrastaurin): 0.02

AIF1L (UniProt Q9BQI0)
log2 fold change [1]: 0.049
log2 fold change (barasertib): 0.009
log2 fold change [2]: -0.101
log2 fold change (volasertib): -0.086
log2 fold change [3]: 0.091
log2 fold change [4]: 0.153
log2 fold change [5]: -0.117
log2 fold change (saracatinib): 0.13
log2 fold change (sotrastaurin): 0.115

ABRACL (UniProt Q9P1F3)
Sequence of UniProt Q9P1F3 (Q9P1F3 whole entry, looked up): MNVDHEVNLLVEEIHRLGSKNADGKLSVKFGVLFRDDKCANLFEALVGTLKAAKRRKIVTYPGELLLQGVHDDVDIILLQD
log2 fold change [1]: -0.074
log2 fold change (barasertib): 0.06
log2 fold change (volasertib): -0.001
log2 fold change [4]: 0.156
log2 fold change [5]: 0.053
log2 fold change (saracatinib): 0.134
log2 fold change (sotrastaurin): 0

ALKBH1 (UniProt Q13686)
log2 fold change (vemurafenib): 0.069
log2 fold change [2]: -0.05
log2 fold change [3]: -0.043
log2 fold change [4]: 0.015
log2 fold change [5]: -0.072
log2 fold change (saracatinib): -0.037

ARHGEF2 (UniProt V9GYF0)
log2 fold change (vemurafenib): -0.013
log2 fold change [1]: 0.05
log2 fold change [2]: 0.022
log2 fold change (volasertib): -0.022
log2 fold change [3]: 0.11
log2 fold change (saracatinib): -0.114

ACYP2 (UniProt P14621)
Sequence of UniProt P14621 (P14621 whole entry, looked up): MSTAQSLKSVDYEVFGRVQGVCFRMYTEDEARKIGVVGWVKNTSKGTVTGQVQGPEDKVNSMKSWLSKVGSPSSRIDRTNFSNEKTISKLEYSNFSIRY
log2 fold change (vemurafenib): -0.245
log2 fold change [1]: -0.023
log2 fold change (barasertib): 0.04
log2 fold change (volasertib): 0.011
log2 fold change [3]: -0.007
log2 fold change [4]: 0.189
log2 fold change [5]: -0.036
log2 fold change (sotrastaurin): -0.019

ALDH18A1 isoform 2 (UniProt P54886)
Sequence of UniProt P54886 (P54886 whole entry, looked up): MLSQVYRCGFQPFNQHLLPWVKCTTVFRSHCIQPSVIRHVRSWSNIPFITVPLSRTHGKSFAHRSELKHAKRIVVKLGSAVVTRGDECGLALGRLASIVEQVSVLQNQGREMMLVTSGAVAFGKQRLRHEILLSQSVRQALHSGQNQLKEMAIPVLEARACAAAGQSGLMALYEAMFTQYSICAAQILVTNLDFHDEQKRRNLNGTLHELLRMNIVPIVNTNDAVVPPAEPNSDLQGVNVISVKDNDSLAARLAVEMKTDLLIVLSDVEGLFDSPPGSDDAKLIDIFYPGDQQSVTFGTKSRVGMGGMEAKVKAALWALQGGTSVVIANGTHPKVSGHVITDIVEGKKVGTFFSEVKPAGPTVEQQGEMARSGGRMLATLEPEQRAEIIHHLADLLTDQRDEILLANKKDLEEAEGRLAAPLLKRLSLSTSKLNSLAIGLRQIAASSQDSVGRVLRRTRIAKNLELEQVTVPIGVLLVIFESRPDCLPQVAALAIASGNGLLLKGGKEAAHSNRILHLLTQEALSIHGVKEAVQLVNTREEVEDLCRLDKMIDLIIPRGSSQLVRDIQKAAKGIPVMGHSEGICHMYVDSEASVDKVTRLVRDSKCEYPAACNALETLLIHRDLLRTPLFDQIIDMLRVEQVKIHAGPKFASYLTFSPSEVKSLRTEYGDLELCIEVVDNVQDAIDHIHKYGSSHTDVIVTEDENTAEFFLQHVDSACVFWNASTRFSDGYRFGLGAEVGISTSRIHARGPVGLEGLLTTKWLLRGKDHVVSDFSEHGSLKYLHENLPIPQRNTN
log2 fold change (vemurafenib): 0.308
log2 fold change [3]: 0.043
log2 fold change (saracatinib): 0.13
log2 fold change (sotrastaurin): 0.121

ANLN (UniProt Q9NQW6)
Sequence of UniProt Q9NQW6 (Q9NQW6 whole entry, looked up): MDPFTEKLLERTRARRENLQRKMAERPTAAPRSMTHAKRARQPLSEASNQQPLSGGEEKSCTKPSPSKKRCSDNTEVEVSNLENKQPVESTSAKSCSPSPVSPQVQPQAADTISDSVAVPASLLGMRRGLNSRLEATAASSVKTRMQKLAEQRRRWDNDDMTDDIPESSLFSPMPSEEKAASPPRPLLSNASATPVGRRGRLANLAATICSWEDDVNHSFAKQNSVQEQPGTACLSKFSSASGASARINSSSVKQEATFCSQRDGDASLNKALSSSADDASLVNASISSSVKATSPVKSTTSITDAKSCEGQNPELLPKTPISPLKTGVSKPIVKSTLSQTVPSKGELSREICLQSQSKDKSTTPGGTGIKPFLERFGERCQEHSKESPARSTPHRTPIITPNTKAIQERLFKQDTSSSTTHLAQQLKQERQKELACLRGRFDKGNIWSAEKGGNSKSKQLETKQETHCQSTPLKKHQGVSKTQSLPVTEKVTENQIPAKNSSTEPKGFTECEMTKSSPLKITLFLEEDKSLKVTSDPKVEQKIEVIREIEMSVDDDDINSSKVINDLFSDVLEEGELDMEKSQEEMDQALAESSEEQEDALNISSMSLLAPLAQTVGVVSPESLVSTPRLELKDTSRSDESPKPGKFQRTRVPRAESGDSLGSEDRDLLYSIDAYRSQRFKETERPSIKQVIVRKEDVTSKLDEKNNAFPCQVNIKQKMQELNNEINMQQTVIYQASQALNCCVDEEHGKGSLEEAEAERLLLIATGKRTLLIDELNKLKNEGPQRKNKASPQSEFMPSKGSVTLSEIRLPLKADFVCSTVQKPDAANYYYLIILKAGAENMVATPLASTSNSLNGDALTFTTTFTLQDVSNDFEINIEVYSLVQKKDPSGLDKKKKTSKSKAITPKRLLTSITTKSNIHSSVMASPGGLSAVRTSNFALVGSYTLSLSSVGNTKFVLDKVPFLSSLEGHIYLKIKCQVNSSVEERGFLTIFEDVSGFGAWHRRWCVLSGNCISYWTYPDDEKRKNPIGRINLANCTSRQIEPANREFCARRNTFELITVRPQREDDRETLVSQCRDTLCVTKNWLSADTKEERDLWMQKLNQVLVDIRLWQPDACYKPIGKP
log2 fold change (vemurafenib): -0.012
log2 fold change [1]: 0.019
log2 fold change (barasertib): 0.003
log2 fold change [2]: 0.01
log2 fold change (volasertib): -0.014
log2 fold change [3]: -0.035
log2 fold change [4]: -0.067
log2 fold change [5]: -0.014
log2 fold change (saracatinib): 0.002
log2 fold change (sotrastaurin): 0.009

ALKBH7 (UniProt Q9BT30)
log2 fold change [2]: -0.031
log2 fold change [3]: 0.072
log2 fold change [4]: 0.233
log2 fold change [5]: -0.2
log2 fold change (saracatinib): -0.012
log2 fold change (sotrastaurin): -0.016

AGGF1 (UniProt Q8N302)
Sequence of UniProt Q8N302 (Q8N302 whole entry, looked up): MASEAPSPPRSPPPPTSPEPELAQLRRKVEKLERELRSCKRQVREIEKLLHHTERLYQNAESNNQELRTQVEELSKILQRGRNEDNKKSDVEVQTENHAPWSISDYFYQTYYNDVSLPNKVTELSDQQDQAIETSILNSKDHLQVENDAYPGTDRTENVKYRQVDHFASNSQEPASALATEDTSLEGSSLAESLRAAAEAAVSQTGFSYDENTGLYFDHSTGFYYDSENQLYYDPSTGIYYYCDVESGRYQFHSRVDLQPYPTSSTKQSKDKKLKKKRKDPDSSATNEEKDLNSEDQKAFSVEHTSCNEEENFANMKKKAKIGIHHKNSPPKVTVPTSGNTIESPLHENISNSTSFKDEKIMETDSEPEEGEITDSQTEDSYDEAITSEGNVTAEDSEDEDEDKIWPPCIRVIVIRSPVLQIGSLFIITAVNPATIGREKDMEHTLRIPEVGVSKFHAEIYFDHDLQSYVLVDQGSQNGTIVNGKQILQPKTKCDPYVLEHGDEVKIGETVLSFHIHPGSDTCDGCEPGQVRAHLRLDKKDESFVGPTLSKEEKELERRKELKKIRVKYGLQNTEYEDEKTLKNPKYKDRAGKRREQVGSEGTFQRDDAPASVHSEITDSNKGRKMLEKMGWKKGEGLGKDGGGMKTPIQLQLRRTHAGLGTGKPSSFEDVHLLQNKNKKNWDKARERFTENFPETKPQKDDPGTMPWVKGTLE
log2 fold change (vemurafenib): 0.112
log2 fold change [1]: -0.043
log2 fold change (barasertib): 0.115
log2 fold change [2]: 0.084
log2 fold change (volasertib): -0.06
log2 fold change [3]: 0.001
log2 fold change [4]: -0.43 (active)
log2 fold change [5]: 0.175
log2 fold change (sotrastaurin): 0.025

AGPAT2 (UniProt O15120)
log2 fold change (vemurafenib): 0.33 (active)
log2 fold change [2]: 0.108
log2 fold change [3]: 0.002
log2 fold change [4]: -0.034
log2 fold change [5]: 0.023
log2 fold change (sotrastaurin): 0

ALG13 isoform 2 (UniProt Q9NP73)
log2 fold change [4]: 0.016
log2 fold change [5]: -0.098

AMDHD2 (UniProt Q9Y303)
log2 fold change (vemurafenib): -0.128
log2 fold change [4]: -0.116
log2 fold change [5]: 0.052
log2 fold change (sotrastaurin): 0.047

ACAT1, A0A5F9ZHJ0
log2 fold change [3]: -0.131
log2 fold change [4]: -0.006
log2 fold change [5]: 0.081

ANKRD10 (UniProt Q9NXR5)
log2 fold change (vemurafenib): 0.056
log2 fold change [1]: -0.035
log2 fold change (barasertib): 0.137
log2 fold change (volasertib): 0.1
log2 fold change [3]: 0.115
log2 fold change [4]: -0.19
log2 fold change [5]: -0.022
log2 fold change (saracatinib): 0.017
log2 fold change (sotrastaurin): 0.01

ABI1 isoform 6 (UniProt Q8IZP0)
log2 fold change [1]: -0.219
log2 fold change [2]: 0.248
log2 fold change (volasertib): 0.026

ALDH3A1 (UniProt P30838)
log2 fold change [1]: 0.014
log2 fold change (volasertib): 0.035
log2 fold change [3]: -0.399
log2 fold change [4]: -0.618
log2 fold change [5]: 0.216
log2 fold change (saracatinib): 1.2 (active)
log2 fold change (sotrastaurin): -0.007

ANKRD40 (UniProt Q6AI12)
Sequence of UniProt Q6AI12 (Q6AI12 whole entry, looked up): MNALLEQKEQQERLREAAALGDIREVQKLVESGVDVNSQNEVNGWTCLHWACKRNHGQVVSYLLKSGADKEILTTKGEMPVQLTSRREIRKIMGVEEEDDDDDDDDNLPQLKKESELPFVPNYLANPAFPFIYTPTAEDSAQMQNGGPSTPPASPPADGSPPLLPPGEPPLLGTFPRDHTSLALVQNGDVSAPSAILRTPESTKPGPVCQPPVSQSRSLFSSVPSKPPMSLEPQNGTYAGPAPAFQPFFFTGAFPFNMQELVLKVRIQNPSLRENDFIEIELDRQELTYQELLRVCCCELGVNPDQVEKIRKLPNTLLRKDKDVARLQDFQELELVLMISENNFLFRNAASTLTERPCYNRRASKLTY
log2 fold change (vemurafenib): 0.501
log2 fold change (barasertib): -0.091
log2 fold change [2]: -0.118
log2 fold change [3]: -0.066
log2 fold change [4]: 0.094
log2 fold change [5]: -0.075
log2 fold change (saracatinib): -0.101
log2 fold change (sotrastaurin): 0.012

ANKRD44 isoform 2 (UniProt Q8N8A2)
Sequence of UniProt Q8N8A2 (Q8N8A2 whole entry, looked up): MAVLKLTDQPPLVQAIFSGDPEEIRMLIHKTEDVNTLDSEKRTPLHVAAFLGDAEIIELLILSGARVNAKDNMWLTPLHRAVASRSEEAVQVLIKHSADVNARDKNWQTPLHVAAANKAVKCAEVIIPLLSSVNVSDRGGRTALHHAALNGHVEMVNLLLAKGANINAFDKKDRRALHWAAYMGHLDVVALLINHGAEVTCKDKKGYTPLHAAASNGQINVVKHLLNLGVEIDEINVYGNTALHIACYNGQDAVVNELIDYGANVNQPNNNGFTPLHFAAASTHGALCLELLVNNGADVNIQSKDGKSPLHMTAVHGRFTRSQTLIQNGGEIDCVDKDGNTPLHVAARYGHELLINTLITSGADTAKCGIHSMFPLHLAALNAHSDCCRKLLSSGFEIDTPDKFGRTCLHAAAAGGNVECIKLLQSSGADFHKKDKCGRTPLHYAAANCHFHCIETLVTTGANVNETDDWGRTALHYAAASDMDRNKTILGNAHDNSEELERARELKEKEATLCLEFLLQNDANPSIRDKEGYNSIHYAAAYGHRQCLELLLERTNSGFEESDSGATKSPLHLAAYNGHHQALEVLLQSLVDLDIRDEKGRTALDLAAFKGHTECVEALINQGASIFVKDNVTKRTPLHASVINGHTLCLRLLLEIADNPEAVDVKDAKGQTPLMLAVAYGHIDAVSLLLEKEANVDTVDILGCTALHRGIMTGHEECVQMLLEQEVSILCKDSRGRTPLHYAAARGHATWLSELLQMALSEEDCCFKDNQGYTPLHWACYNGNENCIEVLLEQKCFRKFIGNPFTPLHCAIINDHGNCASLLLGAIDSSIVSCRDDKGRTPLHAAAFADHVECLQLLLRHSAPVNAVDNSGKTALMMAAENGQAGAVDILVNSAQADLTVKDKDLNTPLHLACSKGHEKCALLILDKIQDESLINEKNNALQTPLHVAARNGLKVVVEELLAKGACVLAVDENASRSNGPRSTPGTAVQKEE
log2 fold change (vemurafenib): 0.056
log2 fold change [1]: 0.019
log2 fold change (barasertib): 0.058
log2 fold change [2]: -0.308
log2 fold change (volasertib): 0.054
log2 fold change [4]: -1.9 (active)
log2 fold change [5]: 0.616

AP5B1 (UniProt Q2VPB7)
Sequence of UniProt Q2VPB7 (Q2VPB7 whole entry, looked up): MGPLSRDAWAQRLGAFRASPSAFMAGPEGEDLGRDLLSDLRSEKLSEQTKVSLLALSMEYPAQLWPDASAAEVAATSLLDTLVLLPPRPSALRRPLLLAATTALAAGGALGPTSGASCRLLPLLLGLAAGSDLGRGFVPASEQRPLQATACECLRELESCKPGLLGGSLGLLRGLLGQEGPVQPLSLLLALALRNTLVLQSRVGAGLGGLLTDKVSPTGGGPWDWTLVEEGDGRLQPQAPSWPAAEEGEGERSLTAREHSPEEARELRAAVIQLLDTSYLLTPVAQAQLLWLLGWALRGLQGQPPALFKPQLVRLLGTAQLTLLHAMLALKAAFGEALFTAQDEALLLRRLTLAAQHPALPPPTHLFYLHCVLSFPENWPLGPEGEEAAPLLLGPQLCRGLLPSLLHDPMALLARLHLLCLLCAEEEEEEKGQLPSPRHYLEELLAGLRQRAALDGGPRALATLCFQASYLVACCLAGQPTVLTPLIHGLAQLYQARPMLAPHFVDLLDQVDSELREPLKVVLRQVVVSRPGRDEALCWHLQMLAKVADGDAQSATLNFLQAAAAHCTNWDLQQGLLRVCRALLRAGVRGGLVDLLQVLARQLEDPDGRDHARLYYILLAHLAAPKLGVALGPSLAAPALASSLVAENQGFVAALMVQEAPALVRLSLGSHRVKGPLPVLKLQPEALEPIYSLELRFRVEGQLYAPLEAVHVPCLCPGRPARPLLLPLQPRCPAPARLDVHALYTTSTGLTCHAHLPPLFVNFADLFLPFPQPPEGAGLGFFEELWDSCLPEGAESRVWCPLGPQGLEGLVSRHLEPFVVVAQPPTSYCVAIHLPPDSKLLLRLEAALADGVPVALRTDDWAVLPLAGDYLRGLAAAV
log2 fold change [1]: 0.062
log2 fold change (barasertib): 0.035
log2 fold change [2]: 0.066
log2 fold change (volasertib): 0.011
log2 fold change [3]: 0.001
log2 fold change [4]: 0.002
log2 fold change [5]: 0.045
log2 fold change (saracatinib): -0.014
log2 fold change (sotrastaurin): -0.062

ADK, A0A5F9ZH76
log2 fold change [1]: -0.174
log2 fold change (barasertib): -0.019
log2 fold change (volasertib): 0.167

ACVR1 (UniProt Q04771)
log2 fold change (barasertib): -0.115
log2 fold change [4]: -0.244
log2 fold change [5]: 0.815 (active)

ABL1 isoform 2 (UniProt P00519)
log2 fold change (vemurafenib): 0.05
log2 fold change [1]: 0.125
log2 fold change (barasertib): 0.031
log2 fold change [2]: -0.03
log2 fold change (volasertib): -0.012
log2 fold change [3]: -0.048
log2 fold change [4]: 0.156
log2 fold change [5]: -0.097
log2 fold change (sotrastaurin): -0.012
